# In the supplement of paper PMC6555819:
# How the values were obtained:
# Test in all cases: PBM binding z-score (relative to random genomic background probes); higher = stronger binding; sequences stand for … in GC…GCGATTGACAGCGTAGAATGAAGG
# [1] = test system: FXR:RXRa (NR concentration 270 nM, RXRa partner concentration 90 nM)
# Summary of the method: (§1)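 Binding z-scores were set against random background probes. The data came from custom Agilent 4×180K protein-binding microarrays carrying double-stranded probes with 34-nt variable regions, incubated 1 h with ligand-free nuclear receptor dimers. Partner-specific antibodies detected binding, and scanned fluorescence was regression-normalized.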
# [2] = test system: LXRa:RXRa (NR concentration 270 nM, RXRa partner concentration 90 nM)
# Summary of the method: as §1
# [3] = test system: LXRa homodimer (NR concentration 270 nM)
# Summary of the method: as §1
# [4] = test system: LXRb:RXRa (NR concentration 270 nM, RXRa partner concentration 90 nM)
# Summary of the method: as §1
# [5] = test system: LXRb homodimer (NR concentration 270 nM)
# Summary of the method: as §1
# [6] = test system: PPARa:RXRa (NR concentration 270 nM, RXRa partner concentration 90 nM)
# Summary of the method: as §1
# [7] = test system: PPARg:RXRa (NR concentration 180 nM, RXRa partner concentration 90 nM)
# Summary of the method: as §1
# [8] = test system: PPARg:RXRa 270nM:90nM, anti-RXR (NR concentration 270 nM, RXRa partner concentration 90 nM)
# Summary of the method: as §1
# [9] = test system: PPARg:RXRa 30nM:10nM, anti-RXR (NR concentration 30 nM, RXRa partner concentration 10 nM)
# Summary of the method: as §1
# [10] = test system: PPARg:RXRa 90nM:30nM, anti-RXR (NR concentration 90 nM, RXRa partner concentration 30 nM)
# Summary of the method: as §1
# [11] = test system: PPARg:RXRa DBDmut IVT, anti-RXR (DBD mutation: RXRa K156A/R161A, NR concentration 270 nM, RXRa partner concentration 90 nM)
# Summary of the method: as §1
# [12] = test system: PPARg:RXRa IVT, anti-PPARg (NR concentration 270 nM, RXRa partner concentration 90 nM)
# Summary of the method: as §1
# [13] = test system: PPARg DBDmut:RXRa IVT, anti-PPARg (DBD mutation: PPARg1 K132A/R137A, NR concentration 270 nM, RXRa partner concentration 90 nM)
# Summary of the method: as §1
# [14] = test system: PPARg DBDmut IVT, anti-PPARg (DBD mutation: PPARg1 K132A/R137A, NR concentration 270 nM)
# Summary of the method: as §1
# [15] = test system: PPARg homodimer (NR concentration 180 nM)
# Summary of the method: as §1
# [16] = test system: PXR:RXRa (NR concentration 270 nM, RXRa partner concentration 90 nM)
# Summary of the method: as §1
# [17] = test system: PXR homodimer (NR concentration 270 nM)
# Summary of the method: as §1
# [18] = test system: RARa:RXR (NR concentration 270 nM, RXRa partner concentration 90 nM)
# Summary of the method: as §1
# [19] = test system: RARa homodimer (NR concentration 270 nM)
# Summary of the method: as §1
# [20] = test system: RARb:RXRa (NR concentration 270 nM, RXRa partner concentration 90 nM)
# Summary of the method: as §1
Sequence,PBM binding z-score [1],PBM binding z-score [2],PBM binding z-score [3],PBM binding z-score [4],PBM binding z-score [5],PBM binding z-score [6],PBM binding z-score [7],PBM binding z-score [8],PBM binding z-score [9],PBM binding z-score [10],PBM binding z-score [11],PBM binding z-score [12],PBM binding z-score [13],PBM binding z-score [14],PBM binding z-score [15],PBM binding z-score [16],PBM binding z-score [17],PBM binding z-score [18],PBM binding z-score [19],PBM binding z-score [20]
CCAGACAGGTGAATGGTAACTCAGTCTGGTACGC,-0.448,-0.493,-0.271,-0.246,-0.723,0.129,0.419,0.128,-0.647,-0.216,0.897,0.735,-0.452,-0.717,0.288,-0.4,-0.302,-0.379,-0.0506,0.381
AGAAAGAGGTTATTAAGATCAGGGAATTGCGGTC,2.15,2.15,0.442,1.75,0.379,2.71,1.18,1.43,0.665,1.29,1.7,1.4,0.63,0.0238,1.2,1.38,0.96,1.93,1.28,1.97
TCATATAGGTAAAAGGTGAAAGTGGGTGTGGTAA,2.2,2.19,0.716,2.45,0.97,5.49,9.05,8.74,8.47,9.1,5.36,5.24,0.898,1.26,2.63,2.31,1.28,3.5,2.39,2.22
ATCTCTAGGTCACAAGTTCAGTGAAAGAGAGGAC,3.91,4.68,3.14,3.08,2.24,4.35,6.67,5.95,3.16,5.39,6.82,6.99,2.94,2.5,2.82,3.7,2.65,3.86,1.69,4.5
TGAATGAGGTTCAAGATCAGGGAACGTGGCGTCG,0.995,0.96,-0.757,0.185,-0.0166,1.76,0.831,1.62,0.424,1.14,-0.641,0.696,0.378,0.169,-0.0825,0.583,-0.309,0.775,0.0432,1.17
GCTCGGAGGACAAGGTCAGAGCCTTGTCCGTAGA,2.67,2.08,-0.456,1.59,-0.419,2.91,0.887,2.22,-0.306,1.23,-0.797,1.42,-1,-0.556,0.956,1.46,-0.573,1.8,-0.489,3.49
TCATATAGTTAATACAGGTGAAAGTCGGCATCTA,1.36,1.88,0.641,1.3,0.448,1.8,1.13,2.41,4.54,3.7,2.82,1.74,1.53,1.48,1.32,1.05,0.721,1.59,2.34,0.914
CCTACTGGGCCACGAAAGGTCATTGCTTCAGTGA,3.92,5.22,5.24,4.45,0.134,4.62,4.49,4.91,2.15,4.17,5.37,5.7,1.88,1.06,3.27,5.56,2.05,5.35,1.56,3.94
ATACCAAGGTGATCGTGAGGTCGTTAATACTAAC,1.59,1.12,0.651,1.37,-0.102,1.55,0.445,0.146,-0.147,0.0284,0.582,1.08,0.575,0.441,1.01,3.26,1.7,2.15,0.0918,1.44
CAAACTAGTTCAAGGTCAAAGTCGGTTTGTGCCA,5.67,5.81,6.22,4.81,1.76,5.13,3.27,3.88,1.53,3.03,2.12,3.26,0.529,-0.205,3.85,5.23,3.52,5.1,0.936,4.34
CCTTACGGGTCAAGCTTATAGCACGGGTGGTACG,5.81,3.52,-0.087,3.04,0.0884,4.93,4.12,4.65,1.87,3.43,2.26,3.48,0.116,-0.188,1.56,2.77,-0.265,3.81,0.95,4.05
CGTCAAAGTTCAACTAAGGTAACGTTAAGCACGC,7.22,6.43,4.8,4.26,2.3,5.14,5.07,5.53,2.21,4.37,0.539,2.1,1.06,1.28,3.26,5.84,4.4,4.54,2.15,5.22
CGAACTAGGTTAGAACAGGACAGTGAAGGATGAT,0.283,0.174,-0.0175,-0.235,0.0334,1.22,1.6,1.27,0.448,0.886,5.02,4.21,0.977,0.101,0.487,-0.0109,-0.256,0.212,-0.0731,0.527
TCTCGGAGGCCACGAAAGGTCAGAGCTCGACATC,3.4,5.27,1.95,3.63,-0.386,3.82,1.39,2.91,2.22,2.46,1.78,1.96,0.112,-0.0793,2.29,4.58,-0.146,4.54,0.24,4.24
GTACCAAGGTGAATAGGTTGTTGATGAGTAGGCG,0.414,0.445,0.0313,0.384,-0.172,1.27,0.802,0.714,-0.0689,0.204,1.75,2.2,0.246,0.502,0.999,0.105,0.241,0.634,1.32,1.36
CTACCAAGGTGAACATGGTCGTTGATTACTATTC,0.63,0.673,-0.0625,1.05,-0.345,1.73,0.829,0.843,0.0499,0.359,2.77,2.62,0.872,-0.0867,0.593,0.435,-0.201,1.12,0.284,1.66
ACTATTTGGTCAGCTGAGGTCACACACAATTCGG,3.54,3.48,2.98,3.81,1.88,3.9,1.86,2.4,0.852,1.66,1.59,2.69,1.5,1.46,2.9,5.26,1.97,4.3,1.66,3.65
GCTCGGAGGACGAGGTCAGAGCTTTGTCCGTAGA,1.88,1.6,-0.0578,1.38,-1.38,2.9,0.449,1.04,-0.495,0.269,-0.0575,0.506,-0.927,-1.57,0.162,2.57,0.107,2.7,-1.37,2.92
TCTAGCAGGCCAGAGGGTAACTCAAGAGGTACGG,0.0239,-0.0819,-0.636,-0.399,-1.36,1.15,2.11,3.56,2.38,3.26,0.667,0.376,-0.698,-0.379,0.0885,-0.174,-0.643,-0.0159,-0.296,0.332
